Data on 61 molecules can be found in PubChem BioAssay AID463173 (ICCB-Longwood Screening Facility, Harvard Medical School, 2010).

About 4,300 (8.3%) of roughly 52,000 compounds were called active. Shown is part of a subset that was picked to be rich in actives. Values without a mark were called inactive. No stated cut-off is given here; in the data, active means survival mostly below about 52% (no sharp cut-off); inactive means mostly above about 56%.

For the test, the system named is DeltatarO mutant. Description: growth inhibition of S. aureus wild type versus tarO mutant, primary screen, teichoic acid synthesis inhibitors, RN4220, OD600 (AID 463173). As to conditions: OD600, 18 h, hits give low values, screened at 18.75 µg/mL (by protocol).
Take `CC(C(=O)Nc1cccc(N)c1)n1nnc2ccccc21` (stereo unspecified): the survival was 65%.
The same measure for `COc1ccccc1-c1cc2nc(C)c(CCC(=O)Nc3ccc(Br)c(C)c3)c(C)n2n1`: 67%; for `CCOc1ccc(-n2cc(-c3ccccc3)c3c(NCc4ccc(F)cc4)ncnc32)cc1`: 95%.
Consider `Cc1ccc(C)c(N2CCN(C(=O)c3cc4cc5ccc(C)cc5nc4s3)CC2)c1`, for which the survival was 95%.
The same measure for `O=C(NCCc1ccccc1Cl)C1CCN(c2nc3ccccc3nc2C(F)(F)F)CC1`: 37% (active); for `CC1CCN(S(=O)(=O)c2nnc(NC(=O)c3cccc(F)c3)s2)CC1`: 31% (active); for `COc1ccccc1N1CCN(C(=O)CSc2n[nH]c(-c3ccccc3)n2)CC1`: 88%.
As for `O=c1oc2ccccc2c(N2CCN(c3ccc(F)cc3)CC2)c1CN1CCCC1`, the survival is 100%.
The same measure for `CCOc1cccc2sc(N(Cc3cccnc3)C(C)=O)nc12`: 89%.
To `CCCCn1c(SCC(=O)NCCCOC)nc2c(sc3ccccc32)c1=O` belongs 128%.
For `COc1ccccc1CCNC(=O)c1cccn1-c1nnc(N2CCCC2)s1`, the survival is 93%.
For `CCCS(=O)(=O)N1CC(=O)N(c2cccc(Cl)c2C)C(C)(C(=O)NC2CCCC2)C1` (stereo unspecified), the survival was 99%.
Take `O=C(NCc1noc2ccccc12)N1CCN(c2ccccc2F)CC1`: the survival is 40%.
Take `O=C(CCCn1c(=O)c2cccn2c2ccccc21)NCCc1ccc(Cl)cc1`: the survival is 32% (active).
The same measure for `COc1ccc(NC(=O)CCn2nc(-c3ccccc3OC)c3c(C)cc(C)nc32)cc1`: 70%; for `COc1ccc(-c2noc(-c3cccc(OC)c3OC)n2)cc1`: 8% (active); for `CCc1nnc(NC(=O)c2nc(S(C)(=O)=O)ncc2Cl)s1`: 66%.
To `COc1c(C)cc(S(=O)(=O)NCCc2c(C)[nH]c3ccccc23)c(C)c1C` belongs 59% (active).
For `CC1C(=NO)C(C)C(c2ccccc2)NC1c1ccccc1` (stereo unspecified), the survival was 99%.
To `CCN1CCN(C(=O)c2cnn(-c3cccc(Cl)c3)c2C2CCN(C(=O)OC(C)(C)C)CC2)CC1` belongs 74%.
To `O=C(Cn1cnc2onc(-c3ccc(F)cc3)c2c1=O)N1CCN(c2ccccc2F)CC1` belongs 76%; to `CC(NC(=O)c1nn(C)c2c1CSc1ccccc1-2)c1ccccc1` (stereo unspecified), 76%; to `COC(=O)CSc1nc2sc3c(c2c(=O)n1Cc1ccccc1)CCC(C(C)(C)C)C3` (stereo unspecified), 66%.
Consider `CCN(CC)c1ccc(NC(=O)CN2CCN(c3ccccc3F)CC2)cc1`, for which the survival is 75%.
Regarding `CCc1ccccc1NC(=O)C1CCCN(S(=O)(=O)c2ccc3[nH]c(=O)ccc3c2)C1` (stereo unspecified), the survival is 88%.
For `Cc1cccc(Nc2nnc(-c3ccc(C)c(S(=O)(=O)NCC4CCCO4)c3)c3ccccc23)c1` (stereo unspecified), the survival is 82%.
In the case of `CCn1cc(C(=O)NCCc2ccc(Cl)cc2)c(=O)c2cc(S(=O)(=O)N(C)C3CCCCC3)ccc21`, the survival was 84%.
The same measure for `COc1ccc(C)c2sc(NC(=O)c3ccc(S(=O)(=O)N4CCCCC4)cc3)nc12`: 92%; for `Cc1cc(C)c(O)c(N)c1`: 39% (active).
Take `CCOC(=O)c1cc(NC(=O)c2ccc(C)cc2)c(=O)n2c1oc1ccccc12`: the survival is 52%.
Turning to `CCOc1ccc(NC(=O)CC2C(=O)N(c3ccc(F)cc3)C(=O)N2Cc2ccc(OC)c(OC)c2)cc1` (stereo unspecified), the survival was 90%.
The same measure for `CCOc1cc(C(=O)N2CCC(c3ccncc3)CC2)cc(OCC)c1OCC`: 17% (active); for `CCOC(=O)c1cccc(NC(=O)NCc2cccn2Cc2ccccc2)c1`: 119%.
To `Cc1ccccc1NC(=O)c1c(NC(=O)c2ccccc2)sc2c1CCC2` belongs 126%.
In the case of `Cn1c(C(=O)NCc2ccccc2F)cc2oc3ccccc3c21`, the survival was 55%.
As for `Cn1c(SCC(=O)O)nc2ccccc21`, the survival was 109%.
On to `Cc1ccccc1CN1C(=O)C2(c3ccccc31)N(c1ccccc1)C(=O)CS2(=O)=O` (stereo unspecified), for which the survival is 124%.
`COc1ccc(OC)c(NC(=O)Cn2c(=O)c3cccn3c3ccccc32)c1`: the survival was 41% (active).
The same measure for `Cc1n[nH]c(C)c1S(=O)(=O)N(CC(=O)NC(C)c1ccccc1)c1ccc(C(C)C)cc1` (stereo unspecified): 54% (active); for `COc1ccc2c(c1)CCc1c(C(=O)Nc3c(C)nn(Cc4c(Cl)cccc4Cl)c3C)noc1-2`: 114%.
The same measure for `Cc1ccc(-c2nc3ccccc3[nH]2)cc1NC(=O)COc1cccc(C)c1C`: 43%.
For the molecule `Cc1cccc(C(=O)Nc2ccc(N3CCC(N4CCCCC4)CC3)c(C(=O)O)c2)c1`, the survival was 100%.
The same measure for `Cc1oc(-c2ccc(C(=O)NCc3ccccc3F)cc2)nc1COc1ccccc1`: 77%; for `O=C(CSc1nc2c([nH]c3ccccc32)c(=O)n1-c1ccccc1)N1CCCCC1`: 73%.
To `COCCCNc1c2c(nc3ccccc13)CCC2` belongs 125%; to `Cc1ccc(NC(=O)c2cc3nc(-c4ccccc4)cc(-c4ccccc4)n3n2)cc1`, 60%.
The same measure for `O=C(NC1CCCC1)c1ccc(CSc2nc3cccnc3n2Cc2ccc(F)cc2)cc1`: 63%; for `O=C(NCc1cccc(F)c1)c1cccc(NC(=O)c2nsc3ccccc23)c1`: 85%; for `COc1ccc(Cn2c(CCC(=O)NCc3ccc(Cl)cc3)nc3cccnc32)cc1`: 112%.
On to `CCN(c1ccccc1)S(=O)(=O)c1nnc(NC(=O)c2cccs2)s1`, for which the survival is 28% (active).
To `CCCOc1ccc(N2CC(C(=O)Nc3cccc(Cl)c3Cl)CC2=O)cc1` (stereo unspecified) belongs 145%; to `COc1ccc(-c2nc3nc(C)cc(Nc4ccc(C(C)=O)cc4)n3n2)cc1`, 54%; to `CCCCNS(=O)(=O)c1ccc(NC(=O)c2c(-c3ccccc3)noc2C)cc1`, 101%.
The same measure for `Cc1c(-c2ccccc2)nc2c(Cl)cccc2c1C(=O)OCC(=O)c1ccc(F)cc1`: 75%.
For `Cn1c(=O)oc2cc(S(=O)(=O)CCC(=O)NCc3ccccc3)ccc21`, the survival was 77%.
The same measure for `O=C(NCCc1ccccc1)C(=O)Nc1cccc(Br)c1`: 68%; for `CC1(C)OC2C(CO)OC(n3ncc(=O)[nH]c3=O)C2O1` (stereo unspecified): 86%.
To `CCOc1ccc(-c2nonc2NC(=O)c2oc3ccc(F)cc3c2C)cc1` belongs 117%; to `Cc1cc(OCC(=O)N2CCC(c3nc4ccccc4s3)CC2)ccc1Cl`, 23% (active); to `O=C(Cn1c(=O)nc(-c2ccccc2)c2cc(Cl)ccc21)NCc1ccccc1`, 83%.
The same measure for `Cc1ccc(N2CCN(c3nc4ccccc4n4nnnc34)CC2)c(C)c1`: 105%.
